Data as given in PubChem BioAssay AID1159580 (chemical genetic matrix, 2015).
The campaign covered roughly 5,500 compounds. About 2,000 (36%) were called active. Another 18% or so got no clear call; they are omitted. No stated cut-off is given here; in the data, active means normalized growth mostly below about 0.91 (no sharp cut-off); inconclusive means no clear call, values can overlap the other calls; inactive means mostly above about 0.92. The list shows a part of the results.

Assay: chemical genetic growth profiling, strain panel (AID 1159580);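 further: tested at 20 µM; growth read once vehicle control cultures reached saturation at 30 °C; 1 = growth at the plate median or of vehicle wells; lower values mean less growth of the strain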
Conditions: S. cerevisiae deletion strains, growth OD
[1] = locus YHR030C, strain SLT2, active compounds read low
[2] = locus YHR079C, strain IRE1, active compounds read low
[3] = locus YJL095W, strain BCK1, active compounds read low
[4] = locus YJR066W, strain TOR1, active compounds read low
[5] = locus YLR113W, strain HOG1, active compounds read low
[6] = locus YNL183C, strain NPR1, active compounds read low
[7] = locus YOR231W, strain MKK1, active compounds read low
[8] = locus YPL256C, strain CLN2, active compounds read low

Measured: normalized growth

O=C(Nc1ccc(F)cc1F)c1cc(Cl)c(-n2cccc2)c(Cl)c1
inactive: locus YAR019C, strain CDC15, active compounds read low 0.975 | locus YBL105C, strain PKC1, active compounds read low 0.972 | locus YBR135W, strain CKS1, active compounds read low 0.971 | locus YBR136W, strain MEC1, active compounds read low 0.969 | locus YBR160W, strain CDC28, active compounds read low 0.973 | locus YDL017W, strain CDC7, active compounds read low 0.974 | locus YDL028C, strain MPS1, active compounds read low 0.969 | locus YDL101C, strain DUN1, active compounds read low 0.984 | locus YDL108W, strain KIN28, active compounds read low 0.974 | locus YDL132W, strain cdc53, active compounds read low 0.976 | locus YDL214C, strain PRR2, active compounds read low 0.942 | locus YDR052C, strain DBF4, active compounds read low 0.98 | locus YDR054C, strain cdc34, active compounds read low 0.961 | locus YDR226W, strain ADK1, active compounds read low 0.97 | locus YDR477W, strain SNF1, active compounds read low 0.936 | locus YER123W, strain YCK3, active compounds read low 0.905 | locus YER133W, strain GLC7, active compounds read low 0.898 | locus YFL009W, strain cdc4, active compounds read low 0.97 | locus YFL029C, strain CAK1, active compounds read low 0.967 | locus YFR003C, strain YPI1, active compounds read low 0.975 | locus YFR019W, strain FAB1, active compounds read low 0.944 | locus YFR028C, strain CDC14, active compounds read low 0.977 | locus YGR040W, strain KSS1, active compounds read low 0.94 | locus YGR052W, strain FMP48, active compounds read low 0.984 | locus YGR092W, strain DBF2, active compounds read low 0.942 | [2] 0.864 | locus YHR082C, strain KSP1, active compounds read low 1.05 | locus YHR205W, strain SCH9, active compounds read low 0.911 | locus YIL147C, strain SLN1, active compounds read low 0.976 | [3] 0.866 | locus YJL128C, strain PBS2, active compounds read low 0.953 | locus YJL157C, strain FAR1, active compounds read low 0.934 | locus YJR016C, strain ILV3, active compounds read low 0.985 | locus YJR066W, strain TOR1 (second series), active compounds read low 0.869 | [4] 0.993 | locus YKL048C, strain ELM1, active compounds read low 0.953 | locus YKL067W, strain YNK1, active compounds read low 0.928 | locus YKL101W, strain HSL1, active compounds read low 0.929 | locus YKL193C, strain SDS22, active compounds read low 0.983 | locus YKL203C, strain TOR2, active compounds read low 0.968 | locus YLR133W, strain CKI1, active compounds read low 0.942 | locus YLR403W, strain SFP1, active compounds read low 0.902 | locus YML070W, strain DAK1, active compounds read low 0.925 | locus YMR001C, strain CDC5, active compounds read low 0.973 | locus YMR205C, strain PFK2 (second series), active compounds read low 0.959 | locus YMR277W, strain FCP1, active compounds read low 0.963 | locus YNL006W, strain LST8, active compounds read low 0.977 | locus YNL020C, strain ARK1, active compounds read low 0.911 | locus YNL161W, strain CBK1, active compounds read low 0.967 | [6] 0.951 | locus YNL207W, strain RIO2, active compounds read low 0.97 | locus YNL222W, strain SSU72, active compounds read low 0.977 | locus YNL307C, strain MCK1 (second series), active compounds read low 0.926 | locus YOL078W, strain AVO1, active compounds read low 0.981 | locus YOL136C, strain PFK27, active compounds read low 0.925 | locus YOR061W, strain CKA2, active compounds read low 0.926 | locus YOR119C, strain RIO1, active compounds read low 0.999 | [7] 0.88 | locus YOR329C, strain SCD5, active compounds read low 0.968 | locus YPL031C, strain PHO85, active compounds read low 0.922 | locus YPL153C, strain RAD53, active compounds read low 0.928 | locus YPL204W, strain HRR25, active compounds read low 0.908 | locus YPL209C, strain IPL1, active compounds read low 0.975 | locus YPR025C, strain CCL1, active compounds read low 0.968 | locus YPR106W, strain ISR1, active compounds read low 0.978 | locus YPR111W, strain DBF20, active compounds read low 0.962 | strain NNK1, active compounds read low 0.977 | strain TSCII, active compounds read low 0.968
active: [1] 0.784 | [5] 0.788 | [8] 0.829

CN(C)[C@@H]1C(=O)C(C(=O)NCN2CCCC2)=C(O)[C@@]2(O)C(=O)C3=C(O)c4c(O)cccc4[C@@](C)(O)[C@H]3C[C@@H]12
active: locus YEL003W, strain gim4, active compounds read low 0.732 | locus YLR221C, strain rsa3, active compounds read low 0.907 | locus YLR357W, strain rsc2, active compounds read low 0.787 | locus YMR058W, strain fet3, active compounds read low 0.879 | locus YNL248C, strain rpa49, active compounds read low 0.796 | locus YOR001W, strain rrp6, active compounds read low 0.89 | locus YOR106W, strain vam3, active compounds read low 0.849
inactive: locus YAL021C, strain ccr4, active compounds read low 0.935 | locus YAL026C, strain drs2, active compounds read low 0.976 | locus YAL030W, strain snc1, active compounds read low 0.994 | locus YBL061C, strain skt5, active compounds read low 0.999 | locus YBR009C, strain hhf1, active compounds read low 0.965 | locus YBR023C, strain chs3, active compounds read low 0.992 | locus YBR171W, strain sec66, active compounds read low 1.02 | locus YBR231C, strain swc5, active compounds read low 0.974 | locus YBR279W, strain paf1, active compounds read low 1 | locus YCL011C, strain gbp2, active compounds read low 0.94 | locus YCL016C, strain dcc1, active compounds read low 0.997 | locus YCL061C, strain MRC1, active compounds read low 0.997 | locus YCL069W, strain vba3, active compounds read low 1.02 | locus YCR088W, strain abp1, active compounds read low 1.01 | locus YDL005C, strain med2, active compounds read low 1.04 | locus YDL040C, strain nat1, active compounds read low 1.02 | locus YDR001C, strain nth1, active compounds read low 1.01 | locus YDR069C, strain doa4, active compounds read low 0.942 | locus YDR137W, strain rgp1, active compounds read low 0.922 | locus YDR159W, strain sac3, active compounds read low 1.04 | locus YDR195W, strain ref2 1.11 | locus YDR297W, strain sur2, active compounds read low 0.985 | locus YDR334W, strain swr1, active compounds read low 0.994 | locus YDR335W, strain msn5, active compounds read low 1 | locus YDR392W, strain spt3, active compounds read low 0.908 | locus YEL037C, strain rad23, active compounds read low 1 | locus YEL061C, strain CIN8 (second series), active compounds read low 1.01 | locus YER015W, strain faa2, active compounds read low 0.99 | locus YER016W, strain bim1, active compounds read low 1.02 | locus YER111C, strain swi4, active compounds read low 1.01 | locus YER155C, strain BEM2 (second series), active compounds read low 0.926 | locus YFR010W, strain ubp6, active compounds read low 0.985 | locus YGL167C, strain pmr1, active compounds read low 1 | locus YGL173C, strain kem1, active compounds read low 1.01 | locus YGL227W, strain vid30, active compounds read low 1.03 | locus YGL240W, strain doc1, active compounds read low 0.987 | locus YGL253W, strain hxk2, active compounds read low 1.01 | locus YHR013C, strain ard1, active compounds read low 1 | locus YHR027C, strain rpn1, active compounds read low 0.995 | [1] 1.03 | [2] 1.01 | locus YHR142W, strain chs7, active compounds read low 1 | locus YJL092W, strain hpr5, active compounds read low 1.01 | locus YJL095W, strain BCK1 (second series), active compounds read low 0.994 | [3] 0.992 | locus YJL115W, strain asf1, active compounds read low 1.01 | locus YJL129C, strain trk1, active compounds read low 1.03 | locus YJL154C, strain vps35, active compounds read low 1.02 | locus YJL164C, strain tpk1, active compounds read low 0.937 | locus YJL166W, strain qcr8, active compounds read low 0.944 | locus YJL187C, strain SWE1, active compounds read low 0.994 | [4] 0.965 | locus YKL160W, strain elf1, active compounds read low 1 | locus YKR026C, strain gcn3, active compounds read low 1 | locus YKR091W, strain srl3, active compounds read low 1.02 | locus YLL001W, strain dnm1, active compounds read low 1.02 | locus YLL026W, active compounds read low 1 | locus YLL041C, strain sdh2, active compounds read low 1.01 | locus YLR027C, strain aat2, active compounds read low 0.984 | [5] 0.959 | locus YLR258W, strain gsy2, active compounds read low 0.967 | locus YLR262C, strain YPT6 (second series), active compounds read low 0.945 | locus YLR320W, strain mms22, active compounds read low 0.97 | locus YLR342W, strain FKS1, active compounds read low 1 | locus YLR370C, strain arc18, active compounds read low 1 | locus YLR384C, strain iki3, active compounds read low 1.01 | locus YML120C, strain ndi1, active compounds read low 0.936 | locus YMR125W, strain sto1, active compounds read low 1.03 | locus YMR129W, active compounds read low 1.01 | locus YMR205C, strain PFK2, active compounds read low 1.01 | locus YMR231W, strain pep5, active compounds read low 1.01 | locus YNL071W, strain lat1, active compounds read low 0.942 | [6] 0.946 | locus YNL209W, strain ssb2, active compounds read low 0.993 | locus YNL322C, strain KRE1 (second series), active compounds read low 1 | locus YNR049C, strain mso1, active compounds read low 1.01 | locus YOR070C, strain gyp1, active compounds read low 1 | locus YOR080W, strain dia2, active compounds read low 1.01 | locus YOR083W, strain WHI5, active compounds read low 0.978 | [7] 1.03 | locus YOR265W, strain rbl2, active compounds read low 1 | locus YOR270C, strain vph1, active compounds read low 0.977 | locus YOR290C, strain snf2, active compounds read low 0.991 | locus YPL051W, strain arl3, active compounds read low 0.949 | locus YPL078C, strain atp4, active compounds read low 1 | locus YPL106C, strain sse1, active compounds read low 0.95 | locus YPL240C, strain hsp82, active compounds read low 1.02 | [8] 1.01
